# Measurements as given in PubChem BioAssay (NCI).
# Where “and” joins values, the source holds several entries; their conditions need not be identical. Equal entries are not always repeated. The panel holds about 83,000 compounds, 20% with a hit somewhere; the sample as a whole holds those more often.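 A percent growth of 40 corresponds to 60% growth inhibition; 0 means no net growth; -100 means all cells died. Active threshold: below 10.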 A number with no mark means an inactive call. Calls of active or inactive are those of the source. Starred links: 1 amine or outer side, 2 acyl side, 3 side chain; linkers in the order of their positions; H or OH if unused. Positions of bridges follow the written chain, without caps; N, C: chain ends. Non-standard residues stand in square brackets, D forms with d. Residues, ends and D or L forms follow the SMILES beside them. Chains are numbered I, II in the order given. Actinocin(9to1) = Cc1c2oc3c(C)ccc(C(=O)[*:1])c3nc-2c(C(=O)[*:2])c(N)c1=O; aThr = C[C@H](O)[C@H](N)C(=O)O; NMeV = CN[C@H](C(=O)O)C(C)C; Sar = CNCC(=O)O
# Experiments:
# Test in all cases: NCI-60 one-dose screen, 48 h (100 = growth as untreated, 0 = no growth, -100 = all killed)
# SN12C renal = test system: SN12C renal
# UO-31 renal = test system: UO-31 renal
# TK-10 renal = test system: TK-10 renal
# ACHN renal = test system: ACHN renal
# A498 renal = test system: A498 renal
# CCRF-CEM leukemia = test system: CCRF-CEM leukemia
# MOLT-4 leukemia = test system: MOLT-4 leukemia
# SR leukemia = test system: SR leukemia
# RPMI-8226 leukemia = test system: RPMI-8226 leukemia
# OVCAR-8 ovarian = conditions: 10 µM
# OVCAR-5 ovarian = test system: OVCAR-5 ovarian
# OVCAR-4 ovarian = test system: OVCAR-4 ovarian
# SK-OV-3 ovarian = test system: SK-OV-3 ovarian
# IGROV1 ovarian = test system: IGROV1 ovarian
# OVCAR-3 ovarian = test system: OVCAR-3 ovarian
# HS 578T breast = test system: HS 578T breast
# T-47D breast = test system: T-47D breast
# BT-549 breast = test system: BT-549 breast
# MDA-MB-435 melanoma = test system: MDA-MB-435 melanoma
# EKVX NSCLC = test system: EKVX NSCLC
smiles,measurement,setting,value
CCCCCCCCCCCCCCCCCN,growth,SN12C renal; 10 µM,96.8%
same,growth,UO-31 renal; 10 µM,87.6%
same,growth,TK-10 renal; 10 µM,102%
same,growth,ACHN renal; 10 µM,97%
same,growth,A498 renal; 10 µM,104%
same,growth,CCRF-CEM leukemia; 10 µM,102%
same,growth,MOLT-4 leukemia; 10 µM,104%
same,growth,SR leukemia; 10 µM,57.8%
same,growth,RPMI-8226 leukemia; 10 µM,107%
same,growth,OVCAR-8 ovarian,104%
same,growth,OVCAR-5 ovarian; 10 µM,106%
same,growth,OVCAR-4 ovarian; 10 µM,102%
same,growth,SK-OV-3 ovarian; 10 µM,96.8%
same,growth,IGROV1 ovarian; 10 µM,107%
same,growth,OVCAR-3 ovarian; 10 µM,108%
same,growth,HS 578T breast; 10 µM,103%
same,growth,T-47D breast; 10 µM,101%
same,growth,BT-549 breast; 10 µM,106%
same,growth,MDA-MB-435 melanoma; 10 µM,99.5%
Cc1cnc(/C=N\NC(N)=S)c2cccc(N)c12,growth,EKVX NSCLC; 10 µM,29.5%
same,growth,SN12C renal; 10 µM,-12.9% (active)
same,growth,UO-31 renal; 10 µM,1.67% (active)
same,growth,TK-10 renal; 10 µM,19.6%
same,growth,ACHN renal; 10 µM,10.2%
same,growth,A498 renal; 10 µM,12.4%
same,growth,CCRF-CEM leukemia; 10 µM,-28.1% (active)
same,growth,MOLT-4 leukemia; 10 µM,-13.8% (active)
same,growth,SR leukemia; 10 µM,-16.3% (active)
same,growth,RPMI-8226 leukemia; 10 µM,-9.76% (active)
same,growth,OVCAR-8 ovarian,17.7%
same,growth,OVCAR-5 ovarian; 10 µM,34.9%
same,growth,OVCAR-4 ovarian; 10 µM,31.9%
same,growth,SK-OV-3 ovarian; 10 µM,22.9%
same,growth,OVCAR-3 ovarian; 10 µM,0.342% (active)
same,growth,HS 578T breast; 10 µM,69.1%
same,growth,T-47D breast; 10 µM,9.76% (active)
same,growth,MDA-MB-435 melanoma; 10 µM,27.8%
COc1ccc2c(C)cc(N/N=C/c3sccc3C)nc2c1,growth,TK-10 renal; 100 µM,-82.7% (active) and -100% (active)
"Cc1c2oc3c(C)ccc(C(=O)N[C@@H]4C(=O)N[C@H](C(C)C)C(=O)N5CCC[C@H]5C(=O)N(C)CC(=O)N(C)[C@@H](C(C)C)C(=O)O[C@H]4C)c3nc-2c(C(=O)N[C@@H]2C(=O)N[C@H](C(C)C)C(=O)N3CCC[C@H]3C(=O)N(C)CC(=O)N(C)[C@@H](C(C)C)C(=O)O[C@H]2C)c(N)c1=O (I: [aThr][dV]P[Sar][NMeV] / II: [aThr][dV]P[Sar][NMeV]; ester I:1-I:C, II:1-II:C; linker I:N-II:N via Actinocin(9to1))",growth,EKVX NSCLC; 0.0025 µM,54%
same,growth,EKVX NSCLC; 10 µM,-11% (active)
same,growth,SN12C renal; 0.0025 µM,46.6%
same,growth,SN12C renal; 10 µM,14.9%
same,growth,UO-31 renal; 0.0025 µM,99.4%
same,growth,UO-31 renal; 10 µM,-12.6% (active)
same,growth,TK-10 renal; 0.0025 µM,87.7%
same,growth,TK-10 renal; 10 µM,9.15% (active)
same,growth,ACHN renal; 0.0025 µM,62%
same,growth,ACHN renal; 10 µM,3.24% (active)
same,growth,A498 renal; 0.0025 µM,32.4%
same,growth,CCRF-CEM leukemia; 0.0025 µM,42.3%
same,growth,CCRF-CEM leukemia; 10 µM,0.799% (active)
same,growth,MOLT-4 leukemia; 0.0025 µM,23%
same,growth,MOLT-4 leukemia; 10 µM,-7.29% (active)
same,growth,SR leukemia; 0.0025 µM,14.8%
same,growth,SR leukemia; 10 µM,3.04% (active)
same,growth,RPMI-8226 leukemia; 0.0025 µM,3.42% (active)
same,growth,RPMI-8226 leukemia; 10 µM,-21.3% (active)
same,growth,OVCAR-5 ovarian; 0.0025 µM,50.9%
same,growth,OVCAR-5 ovarian; 10 µM,-66.1% (active)
same,growth,OVCAR-4 ovarian; 0.0025 µM,50.3%
same,growth,OVCAR-4 ovarian; 10 µM,-8.21% (active)
same,growth,SK-OV-3 ovarian; 0.0025 µM,92.8%
same,growth,SK-OV-3 ovarian; 10 µM,14.8%
same,growth,IGROV1 ovarian; 0.0025 µM,35.5%
same,growth,IGROV1 ovarian; 10 µM,-27.7% (active)
same,growth,OVCAR-3 ovarian; 0.0025 µM,70%
same,growth,OVCAR-3 ovarian; 10 µM,5.84% (active)
same,growth,HS 578T breast; 0.0025 µM,-10.9% (active)
same,growth,T-47D breast; 0.0025 µM,53.6%
same,growth,T-47D breast; 10 µM,-13.8% (active)
same,growth,BT-549 breast; 0.0025 µM,27.5%
same,growth,BT-549 breast; 10 µM,-45.4% (active)
same,growth,MDA-MB-435 melanoma; 0.0025 µM,41.6%
same,growth,MDA-MB-435 melanoma; 10 µM,-93.8% (active)
O=C(/C(=C/c1ccccc1)CBr)c1ccccc1,growth,EKVX NSCLC; 10 µM,82.1%
same,growth,SN12C renal; 10 µM,71.4%
same,growth,UO-31 renal; 10 µM,69.9%
same,growth,TK-10 renal; 10 µM,116%
same,growth,ACHN renal; 10 µM,70%
same,growth,A498 renal; 10 µM,128%
same,growth,CCRF-CEM leukemia; 10 µM,-4.28% (active)
same,growth,MOLT-4 leukemia; 10 µM,-3.18% (active)
same,growth,SR leukemia; 10 µM,-0.723% (active)
same,growth,RPMI-8226 leukemia; 10 µM,16.9%
same,growth,OVCAR-8 ovarian,86.1%
same,growth,OVCAR-5 ovarian; 10 µM,122%
same,growth,OVCAR-4 ovarian; 10 µM,80.3%
same,growth,SK-OV-3 ovarian; 10 µM,112%
same,growth,IGROV1 ovarian; 10 µM,90.9%
same,growth,OVCAR-3 ovarian; 10 µM,66.1%
same,growth,HS 578T breast; 10 µM,82.9%
same,growth,T-47D breast; 10 µM,77.5%
same,growth,BT-549 breast; 10 µM,112%
same,growth,MDA-MB-435 melanoma; 10 µM,64%
N#C/C(=C1C=C/C(=N\O)C(Cl)=C\1)c1ccccc1,growth,SN12C renal; 10 µM,34.8%
same,growth,UO-31 renal; 10 µM,34%
same,growth,TK-10 renal; 10 µM,53.1%
same,growth,ACHN renal; 10 µM,25.7%
same,growth,A498 renal; 10 µM,86.5%
same,growth,MOLT-4 leukemia; 10 µM,33.6%
same,growth,RPMI-8226 leukemia; 10 µM,27.3%
same,growth,OVCAR-8 ovarian,43.2%
same,growth,OVCAR-5 ovarian; 10 µM,64%
same,growth,OVCAR-4 ovarian; 10 µM,57%
same,growth,SK-OV-3 ovarian; 10 µM,37.5%
same,growth,IGROV1 ovarian; 10 µM,53%
same,growth,OVCAR-3 ovarian; 10 µM,39.6%
same,growth,HS 578T breast; 10 µM,56.2%
same,growth,T-47D breast; 10 µM,43.3%
same,growth,BT-549 breast; 10 µM,110%
same,growth,MDA-MB-435 melanoma; 10 µM,-43% (active)
S=c1[nH]nc(Cc2ccccc2)c(=S)[nH]1,growth,EKVX NSCLC; 10 µM,97.8%
same,growth,SN12C renal; 10 µM,113%
same,growth,UO-31 renal; 10 µM,76.3%
same,growth,TK-10 renal; 10 µM,99.7%
same,growth,ACHN renal; 10 µM,107%
same,growth,A498 renal; 10 µM,68.9%
same,growth,CCRF-CEM leukemia; 10 µM,104%
same,growth,MOLT-4 leukemia; 10 µM,106%
same,growth,SR leukemia; 10 µM,94.7%
same,growth,RPMI-8226 leukemia; 10 µM,97.2%
same,growth,OVCAR-8 ovarian,104%
same,growth,OVCAR-5 ovarian; 10 µM,107%
same,growth,OVCAR-4 ovarian; 10 µM,98%
same,growth,SK-OV-3 ovarian; 10 µM,99.6%
same,growth,IGROV1 ovarian; 10 µM,102%
same,growth,OVCAR-3 ovarian; 10 µM,95.4%
same,growth,HS 578T breast; 10 µM,101%
same,growth,T-47D breast; 10 µM,90.4%
same,growth,BT-549 breast; 10 µM,109%
same,growth,MDA-MB-435 melanoma; 10 µM,106%
CN(C)CCC(=O)c1c[nH]c2ccccc12,growth,EKVX NSCLC; 10 µM,111%
same,growth,SN12C renal; 10 µM,104%
same,growth,UO-31 renal; 10 µM,77.3%
same,growth,TK-10 renal; 10 µM,103%
same,growth,ACHN renal; 10 µM,105%
same,growth,A498 renal; 10 µM,126%
same,growth,CCRF-CEM leukemia; 10 µM,96.2%
same,growth,MOLT-4 leukemia; 10 µM,93.6%
same,growth,SR leukemia; 10 µM,91.5%
same,growth,RPMI-8226 leukemia; 10 µM,98.1%
same,growth,OVCAR-8 ovarian,112%
same,growth,OVCAR-5 ovarian; 10 µM,109%
same,growth,OVCAR-4 ovarian; 10 µM,111%
same,growth,SK-OV-3 ovarian; 10 µM,96.6%
same,growth,IGROV1 ovarian; 10 µM,106%
same,growth,OVCAR-3 ovarian; 10 µM,110%
same,growth,HS 578T breast; 10 µM,106%
same,growth,T-47D breast; 10 µM,84.1%
same,growth,BT-549 breast; 10 µM,121%
same,growth,MDA-MB-435 melanoma; 10 µM,107%
